Experimental data reported in PubChem BioAssay (NCI).
About 83,000 compounds went through this panel and 20% of them were active in at least one assay; those are over-represented in the sample as a whole.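 96-well plates, one dose, 48 hours. Percent growth reported; active if below 10.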 Active and inactive are the calls of the source.

tested on: M14 melanoma; test: NCI-60 one-dose screen, 48 h (100 = growth as untreated, 0 = no growth, -100 = all killed); conditions: 10 µM

Row | Compound | growth
1 | Cc1ccc(/C=C/C(=O)c2ccc(NC(=O)CSc3nnc(-c4c[nH]c5ccccc45)n3-c3ccccc3)cc2)cc1 | 82.1% (inactive)
2 | O=C(CSc1nnc(-c2ccc3nc(-c4ccccc4)[nH]c3c2)o1)Nc1ccc(Br)cc1 | 52.3% (inactive)
3 | O=C(CNc1nc(-c2ccccc2)cs1)Nc1ccccc1 | -73.8% (active)
4 | O=C(/C=C/Nc1ccc(F)cc1F)c1ccc2c(c1)Nc1ccccc1S2 | 66.4% (inactive)
5 | COc1cc(Cn2c(C(F)(F)F)cc3c(Cl)ncnc32)ccn1 | -25.6% (active)
6 | COc1ccc(-c2cc(C(=O)N=Nc3c(O)[nH]c4ccc(F)cc34)c3ccccc3n2)cc1 | 74.4% (inactive)
7 | O=C(Nc1ccccc1)Nc1nc2ccccc2s1 | 78.8% (inactive)
8 | O=C(CSc1nnc(-c2ccc3nc(-c4ccccc4)[nH]c3c2)o1)Nc1ccc(Cl)cc1 | 39.7% (inactive)
9 | CCOc1ccc(Nc2nc3ccccc3nc2Nc2ccc(OCC)cc2)cc1 | 37.6% (inactive)
10 | CNC(=O)c1cc(-c2ccc(NC(=O)Nc3ccc(C)cc3)cc2)nc2cccnc12 | 116% (inactive)
11 | NC(=Nc1ccc(OCCCCCCCCn2ccnn2)cc1)c1ccccc1 | 18.4% (inactive)
12 | Cc1ccc(C(=O)Nc2ccc(-n3c(C)nc4c(cnn4-c4ccccc4)c3=O)cc2)cc1 | 73.2% (inactive)
13 | COc1ccc(-c2cc(-c3cc(C(=O)c4ccccc4)n4ccc(C)cc34)nc(N)c2C#N)cc1 | 79.8% (inactive)
14 | C[C@H]1[C@H](C)CC[C@]2(COC(=O)CCC(=O)NCC#CCN3CCNCC3)CC[C@]3(C)C(=CC[C@@H]4[C@@]5(C)CCCNC(C)(C)[C@@H]5CC[C@]43C)[C@H]12 | -16.7% (active)
15 | O=c1[nH]c2ccc(Cl)cc2cc1CSc1ccc(Nc2nccc(-c3ccc(Cl)cc3)n2)cc1 | 84.4% (inactive)
16 | COc1ccc(-c2cc(C(=O)N=Nc3c(O)[nH]c4ccccc34)c3ccccc3n2)cc1 | 11.1% (inactive)
17 | COc1ccc(-c2nc(S(=O)(=O)c3ccc(C)cc3)c(S(=O)(=O)CC(=O)N(C)Cc3ccccc3)o2)cc1 | 35.7% (inactive)
18 | COc1ccc(C(C)=C(c2ccc(OCCCN(C)C)cc2)c2ccc(OCCCN(C)C)cc2)cc1 | -79.8% (active)
19 | COc1cc2c3c(n(CCCNCCO)c(=O)c2cc1OC)-c1nc2c(cc1C3=O)OCO2 | 23.7% (inactive)
20 | c1ccc(C(=C(c2ccc(OCCN3CCCCC3)cc2)c2ccc(OCCN3CCCCC3)cc2)C2CCCC2)cc1 | -44.4% (active)
21 | O=C(CSc1nnc(-c2c[nH]c3ccccc23)n1-c1ccccc1)Nc1ccc(C(=O)/C=C/c2ccc(Cl)cc2)cc1 | 81.8% (inactive)
22 | COc1cnc2c(c1)C(=O)c1c-2n(CCCNC(C)C)c(=O)c2cc(OC)c(OC)cc12 | 45.3% (inactive)
23 | COc1ccc(NC(=O)CSc2nnc(-c3ccc4nc(-c5ccc(Cl)cc5)[nH]c4c3)o2)cc1 | 14.8% (inactive)
24 | CN(CCO)c1oc(-c2ccccc2)nc1[P+](c1ccccc1)(c1ccccc1)c1ccccc1 | 12.2% (inactive)
25 | CN1CCc2c(sc3ncnc(N/N=C/c4ccc5ccccc5c4)c23)C1 | 82% (inactive)
